# Screening results as filed in PubChem BioAssay.
# RTF Ca sens act: cardiac RTF calcium sensitization; P19429+P45379; activation, % at 7.2 µM; IANBD-labeled TnC RTF fluorescence at EC20 calcium; 0% EC20 calcium, 100% full calcium; hit rate 0.24% among 340,000;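 active = activation above the mean over all tested compounds plus 3 SD, cut at about 30% in these data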;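 also: rise in fluorescence read as greater calcium sensitivity of cardiac thin filaments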
# C-LANA FP: blocks KSHV LANA C-terminal domain binding to DNA. hit rate 0.078% among 340,000. AID 504423. inhibition, % at 9 µM. MBP-C-LANA/FAM-LBS DNA binding, fluorescence polarization;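 active = highest replicate inhibition at or above 60% at 9 µM, even if other replicates fall short; inactive = all replicates below 60% inhibition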
# Keap1-Nrf2 PPI: disrupts human Keap1 binding to Nrf2 peptide; Q14145; Keap1 Kelch-Nrf2 peptide fluorescence polarization, 1536-well; inhibition, % at 9.4 µM; hit rate 0.15% among 340,000; AID 504523; in the data active = inhibition above about 12%;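 also: human Keap1 Kelch domain with fluorescein labeled Nrf2 9mer peptide probe; higher means more block of Keap1 binding to Nrf2 peptide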
# Cardiac RTF inh: cardiac RTF calcium desensitization. P19429+P45379. IANBD-labeled cardiac RTF, Ca2+ fluorescence. inhibition, % at 7.15 µM. hit rate 0.12% among 340,000;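 active = inhibition above the mean inhibition of all tested compounds plus 3 SD, cut at about 17% in these data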;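 also: assay run at fixed EC70 calcium of 1.6 mM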
# LANA-H2B inh: blocks KSHV LANA binding to histone H2A/H2B; hit rate 0.6% among 320,000; inhibition, % (concentration not given with the values); Q9QR71; cell-free LANA-H2A/H2B peptide, fluorescence polarization; in the data active = inhibition mostly above about 10%, no sharp cut-off; inactive = mostly below about 6.7%
# Target sequence (Q9QR71 whole entry, looked up): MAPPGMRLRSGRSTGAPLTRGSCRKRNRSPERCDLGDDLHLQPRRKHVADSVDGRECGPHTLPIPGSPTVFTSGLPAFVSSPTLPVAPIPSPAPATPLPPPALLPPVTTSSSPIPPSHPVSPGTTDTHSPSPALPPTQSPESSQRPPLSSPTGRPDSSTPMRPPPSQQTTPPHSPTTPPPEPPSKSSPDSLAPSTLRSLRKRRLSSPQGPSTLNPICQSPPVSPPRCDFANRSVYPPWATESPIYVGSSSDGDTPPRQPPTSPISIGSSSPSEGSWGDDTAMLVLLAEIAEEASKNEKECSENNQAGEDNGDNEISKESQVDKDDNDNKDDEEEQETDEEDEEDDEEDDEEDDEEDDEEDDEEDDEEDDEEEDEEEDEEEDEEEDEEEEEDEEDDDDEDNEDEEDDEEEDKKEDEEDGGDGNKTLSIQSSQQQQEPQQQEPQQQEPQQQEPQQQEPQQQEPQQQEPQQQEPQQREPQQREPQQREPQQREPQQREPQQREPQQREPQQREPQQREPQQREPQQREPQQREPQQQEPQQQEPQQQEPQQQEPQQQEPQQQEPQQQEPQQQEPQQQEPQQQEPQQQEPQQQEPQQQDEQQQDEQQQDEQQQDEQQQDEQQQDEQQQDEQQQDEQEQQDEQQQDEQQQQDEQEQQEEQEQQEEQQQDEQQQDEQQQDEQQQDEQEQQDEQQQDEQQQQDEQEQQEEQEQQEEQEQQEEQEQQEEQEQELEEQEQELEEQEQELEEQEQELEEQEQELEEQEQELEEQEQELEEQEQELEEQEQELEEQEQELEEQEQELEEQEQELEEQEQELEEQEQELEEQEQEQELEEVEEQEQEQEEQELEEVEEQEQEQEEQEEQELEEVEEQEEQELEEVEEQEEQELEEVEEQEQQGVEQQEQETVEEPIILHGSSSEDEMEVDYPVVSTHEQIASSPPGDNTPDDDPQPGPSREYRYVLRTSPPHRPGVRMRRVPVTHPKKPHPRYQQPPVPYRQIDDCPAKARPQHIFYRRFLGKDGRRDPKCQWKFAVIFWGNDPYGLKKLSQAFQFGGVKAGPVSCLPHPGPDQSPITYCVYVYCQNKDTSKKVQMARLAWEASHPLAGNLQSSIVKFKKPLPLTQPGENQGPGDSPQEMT
# Numbers stand for hits; - = inactive; . = not tested or not shown; + = active, no number. Shown are actives, neighbours in structure and some others; about 0.99% of the full set was active somewhere.
SMILES,RTF Ca sens act,C-LANA FP,Keap1-Nrf2 PPI,Cardiac RTF inh,LANA-H2B inh
O=[N+]([O-])c1ccc(S(=O)(=O)NCC(c2cccnc2)N2CCc3ccccc3C2)cc1 (stereo unspecified),-,-,-,-,-
N#Cc1ccccc1NCc1ccccc1,-,-,-,-,15.0
O=C(COC(=O)c1ccc(O)cc1O)Nc1ccc(Cl)cn1,-,-,-,-,-
O=C(NCCCN1CCOCC1)C(Sc1ccccc1)c1ccccc1 (stereo unspecified),-,-,-,-,52.7
NC(=S)N=Nc1c(O)[nH]c2ccc(F)cc12,-,-,-,-,-
CC(=O)Oc1c(Cl)c(N2CCOCC2)c(OC(C)=O)c2ccccc12,-,-,-,-,-
Cc1ccc(NC(=O)C(C)OC(=O)COc2cccc(C(F)(F)F)c2)cc1S(=O)(=O)N1CCOCC1 (stereo unspecified),-,-,-,-,.
Cc1ccc(S(=O)(=O)N2CCN(C(=O)CC(C)n3cncn3)CC2)cc1C (stereo unspecified),-,-,-,-,25.2
COc1cc(/C=N/NC(=O)C(NC(=O)c2ccccc2)c2n[nH]c(=O)c3ccccc23)ccc1OCC(N)=O (stereo unspecified),-,-,-,-,22.4
Cc1c(N2C(=O)c3cccc4cccc(c34)C2=O)cnn1C,-,-,-,-,-
COc1cccc(C(=O)/C=C/c2ccc(SC)cc2)c1,-,-,-,-,-
Cc1ccc(NC(=O)COCC(=O)Nc2ccc(C)cc2)cc1,-,-,-,-,-
CCN(CC)CCNC(=O)Cn1c(=O)c2cccn2c2ccc(F)cc21,-,-,-,-,-
O=C(O)c1ccc(NS(=O)(=O)c2ccc3c(c2)C2C=CCC2C(c2ccccc2F)N3)cc1 (stereo unspecified),-,107.6,-,-,.
COc1ccc(N/C=C2\C(=O)CCc3c2oc2cc(Cl)c(O)c(Cl)c32)cc1,100,-,-,-,-
Oc1cccc2ccc(/C=C/c3cccs3)nc12,-,-,-,-,13.3
Cc1nnc(SCC(=O)N(CC(C)C)c2c(N)n(CC(C)C)c(=O)[nH]c2=O)n1-c1ccccc1,-,-,-,-,-
O=C1S/C(=C/c2ccc(N3CCOCC3)o2)C(=O)N1Cc1ccc(F)cc1,72,-,-,-,-
O=C(COC(=O)c1ccc(F)c(S(=O)(=O)N2CCOCC2)c1)NC1CC1,-,-,-,-,-
Cc1ccc2oc(=O)c(/C=C(\O)c3ccco3)nc2c1,-,-,-,-,4.3
COc1ccc(-c2noc(CCC(=O)NCCc3ccccc3)n2)cc1,37.8,-,-,-,-
O=C(Cn1c(=O)c2cccn2c2ccccc21)NCc1cccc(F)c1,-,-,-,-,-
O=C(c1ccsc1)N1CCCC(N2CCN(c3cccc(C(F)(F)F)c3)CC2)C1 (stereo unspecified),-,-,-,-,-
O=C(N/N=C\c1c(O)ccc2ccccc12)c1ccc(S(=O)(=O)N2CCCCC2)cc1,-,-,-,-,24
CCN1C(=O)S/C(=C/c2c(OCc3ccc(C(=O)O)cc3)ccc3ccccc23)C1=O,-,-,-,-,118.5
SMILES,RTF Ca sens act,C-LANA FP,Keap1-Nrf2 PPI,Cardiac RTF inh,LANA-H2B inh
CC(/C=C/c1ccc(N(C)C)cc1)=N\N=C1\NC(=O)CC(C(=O)Nc2ccccc2)S1 (stereo unspecified),-,-,-,-,-
Cc1cccc(Cn2ccc(N)n2)c1,-,-,-,-,-
COc1ccccc1CNC(=O)C(C)n1cccc1C(=O)c1ccccc1 (stereo unspecified),-,-,-,-,-
O=C(N/N=C/c1cccc(F)c1)c1c(O)c2ccccc2[nH]c1=O,-,-,-,-,+
CC1CCN(CCCOc2ccc(Br)cc2Cl)CC1,-,-,-,-,-
COCC(=O)N1CCC(Oc2ccc(C(=O)N(C)CCCC3CCCC3)cc2)CC1,-,-,-,-,15.9
CCOc1ccc(N(C)c2ccc(/C=C3/SC(=S)NC3=O)cc2)cc1,45,-,-,-,-
CCc1ccccc1NC(=O)CN1CCN(C(=O)CNC(=O)c2ccc(N3CCCC3=O)cc2)CC1,-,-,-,-,-
NS(=O)(=O)c1ccc(CCNC(=O)CNC(=O)c2ccc(Br)o2)cc1,-,-,-,-,23.4
CC(=O)c1cnc(-c2ccccn2)s1,-,-,-,-,18.0
O=C(COC(=O)c1ccc(F)cc1F)Nc1ccc(Cl)cn1,-,-,-,-,24.5
Cc1ccc(C)n1-c1ccc(C#N)cn1,-,-,-,-,.
CC(=O)[C@]1(O)Cc2c(O)c3c(c(O)c2[C@@H](O[C@H]2C[C@H](N)[C@H](O)[C@H](C)O2)C1)C(=O)c1ccccc1C3=O,.,.,.,.,49.0
